Sampled rows, rich in hits. Any-hit rate of the full collection: about 18%.
DT40 TDP1 no CPT: qHTS for Inhibitors of human tyrosyl-DNA phosphodiesterase 1 (TDP1): qHTS in cells in absence of CPT; DT40 Tdp1-/- hTDP1 cells, no CPT, ATP luminescence, 48 h; Potency, µM (top dose mostly 46.2 µM), without a hit: at the top dose activity change, negative = growth inhibition, most hits filed as inhibitors; 15% of 420,000 active; AID 686978, 2013; note: nearly all actives have a fitted effect of over 55% in size
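Compound effects on proliferation are scored in DT40 Tdp1-/-;hTDP1 cells in the absence of CPT. ATP levels (CellTiter-Glo luminescence) are recorded after a ≥48 hr, 37 °C incubation.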
TDP1 cell CPT: DT40-hTDP1 cell growth loss with CPT; chicken DT40 Tdp1-/-;hTDP1 cells + 20 nM CPT, ATP luminescence, 48 h; Potency, µM (top dose mostly 46.2 µM), without a hit: at the highest dose activity change, negative = growth inhibition, actives largely listed as inhibitors; 12% of 420,000 active; AID 686979; note: nearly all actives have a fitted effect of over 55% in size
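Chicken DT40 Tdp1-/- cells stably complemented with human TDP1 were seeded at 400 cells/well in medium containing 20 nM camptothecin, exposed to pin-transferred compounds, and grown at 37 °C for at least 48 hr. Viability was read as ATP luminescence.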
VDR inhibitor: vitamin D3 receptor (human) inhibition; P11473; VDR-SRC2-3 peptide fluorescence polarization, 2 h; Potency, µM, without a hit: max response, negative = inhibition, hits mostly inhibitors; 0.93% of 400,000 active; AID 504847
Target sequence (P11473 whole entry, looked up): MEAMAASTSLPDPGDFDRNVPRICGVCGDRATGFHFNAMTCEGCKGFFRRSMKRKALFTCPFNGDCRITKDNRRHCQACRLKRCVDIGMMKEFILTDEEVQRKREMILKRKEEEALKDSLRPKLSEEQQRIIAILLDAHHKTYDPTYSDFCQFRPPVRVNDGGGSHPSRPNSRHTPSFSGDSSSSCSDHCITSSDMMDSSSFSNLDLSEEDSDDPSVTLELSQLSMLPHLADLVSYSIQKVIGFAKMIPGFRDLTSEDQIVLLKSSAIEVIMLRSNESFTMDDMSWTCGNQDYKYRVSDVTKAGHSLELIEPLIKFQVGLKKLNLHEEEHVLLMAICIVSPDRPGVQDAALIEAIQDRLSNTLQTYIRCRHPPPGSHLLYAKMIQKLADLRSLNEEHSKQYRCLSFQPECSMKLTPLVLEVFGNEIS
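FP read-out; VDR + SRC2-3 coactivator peptide; 23 nl compound by pintool; 2 h RT incubation; reagents held at 4 deg C, protected from light.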
TDP1 inh: blocks human tyrosyl-DNA phosphodiesterase 1; recombinant TDP1, AlphaScreen DNA substrate cleavage; 0.28% of 350,000 active; Potency, µM (doses to about 130 µM), for the others: top-dose activity change, negative = inhibition, actives largely listed as inhibitors; Q9NUW8; note: nearly all actives have a fitted effect of over 40% in size
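Here, a 5' biotin and 3' phosphotyrosine-FITC DNA oligonucleotide reports Tdp1 activity: intact substrate bridges AlphaScreen beads, while cleavage leaves a 3' phosphate and drops signal. All incubations at room temperature.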
PLK1 PBD block: blocks phosphopeptide binding to human PLK1 polo-box domain; Plk1 PBD binding of FITC phosphopeptide, fluorescence polarization; Potency, µM, without a hit: max response, negative = inhibition, actives largely listed as inhibitors; P53350; 2.8% of 360,000 active; note: series mostly up to about 57 µM; nearly all actives have a fitted effect of over 65% in size
GCN5L2 inh: inhibitors of human GCN5L2 histone acetyltransferase. GCN5L2 HAT assay, ThioGlo1 CoA-SH fluorescence. 0.21% of 390,000 active. AID 504327. Potency, µM (top dose mostly 58.9 µM), for the others: at the highest dose activity change, negative = inhibition, actives largely listed as inhibitors. Q92830
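Preincubate 20nM GCN5L2 with compound 15 min, RT → add 50uM ThioGlo1 + 75uM H3(1-25) + 70uM acetyl-CoA → read fluorescence 0 and 20 min. Primary qHTS; fluorescent artifacts likely.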
* hit, by the source's call; ? = inconclusive; · = no result shown; ! = not active in a repeat; [ ] = another dose, or the depositor's remark. Calls come from the whole dose curve; as a rule, active = well fitted curve in the direction sought with a large enough effect; inconclusive = small, poorly fitted or top-dose-only effect, or another doubt; inactive = no such curve, though single readings can be large; an effect the other way counts as inactive or inconclusive. % is set by controls: 0 for no effect and ±100 for the full control effect; potency is the fitted concentration of half-maximal effect.

SMILES	DT40 TDP1 no CPT	TDP1 cell CPT	VDR inhibitor	TDP1 inh	PLK1 PBD block	GCN5L2 inh
CCC(c1nnnn1-c1c(C)cccc1C)N1CCCN(Cc2ccc(F)cc2)CC1 (stereo not given)	16µM*	?	·	·	-1%	·
CC(=O)OC[C@@H]1CN(Cc2ccccc2)C[C@H](n2cnc3c(N4CCN(c5ccccc5)CC4)ncnc32)O1	18µM*	16µM*	·	·	3%	·
COc1ccc(N(C(=O)c2cccnc2)S(=O)(=O)c2ccc(Cl)cc2)cc1	-15%	?	3%	·	-4%	-15%
S=C(Nc1ccc(Cl)cc1)NC1CCN(Cc2ccccc2)CC1	9.2µM*	21µM*	6%	6%	4%	-3%
Cn1c(N2CCN(C(c3ccccc3)c3ccccc3)CC2)nc2c1c(=O)[nH]c(=O)n2C	18µM*	21µM*	11%	·	-2%	-5%
COc1ccc(NC(=O)CN(C)C(=O)Cc2c(C)nc3ccccc3c2C)cc1	?	?	2%	4%	-2%	-14%
CC(C)(C)c1ccc(CCC2OCC(C[N+]3(C)CCOCC3)O2)cc1 (stereo not given)	2.1µM*	1.8µM*	-5%	4%	-23%	-7%
COc1cc(/C=C/c2cc[n+](C)cc2)ccc1OCC(=O)Nc1ccccc1	-28%	-4%	-15%	·	2%	-6%
CC1(C)Cc2c(C#N)c(N)n(-c3ccccc3)c(=S)c2CO1	-22%	2%	27%	5%	11µM*	-6%
CCOc1cc(/C=N/NC(=O)C2CC2)ccc1OC(C)C	-11%	-5%	-9%	2%	-7%	-2%
O=C(O)C1CCN(C(=O)CSc2nnc3ccccn23)CC1	22%	13%	-7%	1%	-1%	-2%
[O-]/C(=C(\C(=S)Nc1cccc2ccccc12)[n+]1ccccc1)c1ccc(Cl)s1	18µM*	?	-28%	-2%	-4%	-8%
CCc1c(C)nc2c(-c3ccccc3)c[nH]n2c1=O	?	?	5%	4%	1%	-6%
CC(C)CCN1CCC[C@]2(N[C@H](c3ccc(C(F)(F)F)cc3)[C@@H]3C(=O)N(Cc4ccccc4)C(=O)[C@@H]32)C1=O	16µM*	18µM*	·	·	-7%	·
Cc1c(P(=S)(c2ccccc2)c2ccccc2)[n+]2ccccc2n1Cc1ccccc1	·	·	·	1%	·	·
O=C(NCCC1=CCCCC1)C1CCN(S(=O)(=O)c2ccc(Br)s2)CC1	21µM*	21µM*	-3%	-3%	-2%	-5%
CCOc1ccc(N2C(=O)CC(Sc3nc(CC(C)C)ccc3C#N)C2=O)cc1 (stereo not given)	?	23µM*	-12%	7%	-6%	-3%
Cc1nc(N2CCOCC2)c2nc(-c3ccccc3)n(C(C)CN(C)C)c2n1 (stereo not given)	·	·	·	4%	·	·
Cc1ccc(S(=O)(=O)Nc2nc3ccccc3nc2NCC2CCCO2)cc1C (stereo not given)	?	21µM*	?	3%	-9%	-5%
Cc1ccc(C(=O)NC(=S)Nc2cccc3c(C)cc(C)nc23)cc1	21µM*	?	-9%	10%	-3%	-8%
COC(=O)N1CCc2c(sc(NC(=O)C3=COCCO3)c2C#N)C1	0.92µM*	1.3µM*	-2%	-1%	-11%	-4%
CCN(CC)C(=O)Cn1cc(C(=O)C(=O)Nc2ccc3c(c2)OCCO3)c2ccccc21	23µM*	18µM*	4%	2%	-3%	-6%
COC(=O)CCC[C@H]1CC2(C[C@H](CCCO[Si](C)(C)C(C)(C)C)N1C(=O)OC(C)(C)C)OCCO2	18µM*	?	-16%	0%	-13%	0%
COC(=O)N/N=C/c1cc(Cl)c(OCc2ccccc2F)c(OC)c1	23µM*	?	13%	·	-1%	-4%
O=c1c2ccccc2oc2cc(O)c(C3COCC(CO)C(O)C(O)C3O)c(O)c12 (stereo not given)	0%	10%	·	23%	·	·
SMILES	DT40 TDP1 no CPT	TDP1 cell CPT	VDR inhibitor	TDP1 inh	PLK1 PBD block	GCN5L2 inh
COc1ccc(NC(=O)N[C@H]2C=C[C@@H](CC(=O)NC3CCC3)O[C@@H]2CO)cc1	5%	-2%	·	·	3%	·
C/C(=N\N=C1\NC(=O)CC(C(=O)O)S1)c1ccc(F)cc1 (stereo not given)	-19%	4%	-14%	-2%	-5%	-6%
COc1ccc(Cl)cc1C(=O)Nc1ccc2nc(Nc3cccc(Cl)c3)cc(C)c2c1	12µM*	21µM*	18%	0%	·	-12%
CCCOc1ccc(CNC(=S)Nc2ccccc2)cc1Cl	16µM*	?	7%	·	-1%	-11%
CC1(C(=O)Nc2ccccc2)CCN1C(=O)Cc1ccc(-c2ccccc2)cc1 (stereo not given)	18µM*	23µM*	·	·	5%	·
Cc1ccc(OCCCC(=O)Nc2sc3c(c2C(N)=O)CCCC3)cc1	?	?	?	-2%[12.3 µM]	·	-5%
CCCCCCN1CCN(C2CN(Cc3cn(Cc4ccc(Cl)cc4)nn3)S(=O)(=O)C2)CC1 (stereo not given)	16µM*	23µM*	·	·	0%	·
Cc1cc(C)cc(N2CC(C)(C)C2=O)c1	-4%	4%	5%	-4%	-12%	-5%
COc1ccc(OC)c(S(=O)(=O)Oc2ccc(N)c3ccccc23)c1	23µM*	?	-12%	·	1%	·
COc1cc(NC(=O)C2CCN(c3cnc4ccccc4n3)CC2)cc(OC)c1OC	-21%	-3%	4%	5%	·	-3%
CCOC(=O)N1CCc2c(sc3c2c(=O)n(-c2ccc(Cl)cc2)c(=O)n3CC(=O)c2ccc(F)cc2)C1	21µM*	?	-11%	6%	·	0%
Cc1cc(N/N=C2/CCCc3ccccc32)nc2ccccc12	10µM*	?	3%	6%	6%	-11%
CC(=O)Nc1ccc(N2C(C(C)=O)=NN(c3ccccc3)C2c2cccs2)cc1 (stereo not given)	?	?	-1%	-2%	4%	-20%
CCc1ccc(OC(C)c2nc(-c3ccc(-n4cccc4)cc3)no2)cc1 (stereo not given)	?	-48%	-11%	6%	·	-1%
Cc1ccc(C(=O)O/N=C\c2ccc(N3CCCCC3)c([N+](=O)[O-])c2)cc1	13µM*	?	-10%	12%	1%	-6%
CC(CC(=O)N(CCC1=CCCCC1)c1c(N)n(Cc2ccccc2)c(=O)[nH]c1=O)c1ccccc1 (stereo not given)	16µM*	26µM*	-25%	·	-9%	-5%
Cc1ccc(S(=O)(=O)Cc2ccc(C(=O)N3CCN(c4cccc(Cl)c4)CC3)o2)cc1	0.65µM*	0.65µM*	-28%	2%	·	-17%

Screening data deposited in PubChem BioAssay by National Center for Advancing Translational Sciences (NCATS).
